# Test results taken from the supplement of paper PMC3334620.
# The full ranking holds about 33,000 sequences; the median of “E-score (-0.5 to 0.5)” is about -0.054, and the highest 2% start at about 0.39. The sample holds the highest values, similar sequences and a random draw of the others, so the mix is not that of the screen.
# Molecular target: Ylr278c (UniProt Q05854)
# Test: PBM E-score (8-mer binding enrichment) (E-score (-0.5 to 0.5)); higher = stronger / more preferred TF binding
# Details: protein concentration: 200 nM; construct: GST-DNA-binding domain
# Outline: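 PURExpress in vitro transcription/translation supplied GST-tagged yeast transcription factors, either full-length or DNA-binding domain. Applied at about 100-200 nM to universal all-10-mer Agilent arrays double-stranded by primer extension, the bound protein was detected with fluorescent anti-GST. E-scores, modified Wilcoxon-Mann-Whitney statistics, were given by the Universal PBM Analysis Suite to ungapped eight-base words pooled with their reverse complements after masliner normalisation.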
# Chain of UniProt Q05854 (Q05854 whole entry): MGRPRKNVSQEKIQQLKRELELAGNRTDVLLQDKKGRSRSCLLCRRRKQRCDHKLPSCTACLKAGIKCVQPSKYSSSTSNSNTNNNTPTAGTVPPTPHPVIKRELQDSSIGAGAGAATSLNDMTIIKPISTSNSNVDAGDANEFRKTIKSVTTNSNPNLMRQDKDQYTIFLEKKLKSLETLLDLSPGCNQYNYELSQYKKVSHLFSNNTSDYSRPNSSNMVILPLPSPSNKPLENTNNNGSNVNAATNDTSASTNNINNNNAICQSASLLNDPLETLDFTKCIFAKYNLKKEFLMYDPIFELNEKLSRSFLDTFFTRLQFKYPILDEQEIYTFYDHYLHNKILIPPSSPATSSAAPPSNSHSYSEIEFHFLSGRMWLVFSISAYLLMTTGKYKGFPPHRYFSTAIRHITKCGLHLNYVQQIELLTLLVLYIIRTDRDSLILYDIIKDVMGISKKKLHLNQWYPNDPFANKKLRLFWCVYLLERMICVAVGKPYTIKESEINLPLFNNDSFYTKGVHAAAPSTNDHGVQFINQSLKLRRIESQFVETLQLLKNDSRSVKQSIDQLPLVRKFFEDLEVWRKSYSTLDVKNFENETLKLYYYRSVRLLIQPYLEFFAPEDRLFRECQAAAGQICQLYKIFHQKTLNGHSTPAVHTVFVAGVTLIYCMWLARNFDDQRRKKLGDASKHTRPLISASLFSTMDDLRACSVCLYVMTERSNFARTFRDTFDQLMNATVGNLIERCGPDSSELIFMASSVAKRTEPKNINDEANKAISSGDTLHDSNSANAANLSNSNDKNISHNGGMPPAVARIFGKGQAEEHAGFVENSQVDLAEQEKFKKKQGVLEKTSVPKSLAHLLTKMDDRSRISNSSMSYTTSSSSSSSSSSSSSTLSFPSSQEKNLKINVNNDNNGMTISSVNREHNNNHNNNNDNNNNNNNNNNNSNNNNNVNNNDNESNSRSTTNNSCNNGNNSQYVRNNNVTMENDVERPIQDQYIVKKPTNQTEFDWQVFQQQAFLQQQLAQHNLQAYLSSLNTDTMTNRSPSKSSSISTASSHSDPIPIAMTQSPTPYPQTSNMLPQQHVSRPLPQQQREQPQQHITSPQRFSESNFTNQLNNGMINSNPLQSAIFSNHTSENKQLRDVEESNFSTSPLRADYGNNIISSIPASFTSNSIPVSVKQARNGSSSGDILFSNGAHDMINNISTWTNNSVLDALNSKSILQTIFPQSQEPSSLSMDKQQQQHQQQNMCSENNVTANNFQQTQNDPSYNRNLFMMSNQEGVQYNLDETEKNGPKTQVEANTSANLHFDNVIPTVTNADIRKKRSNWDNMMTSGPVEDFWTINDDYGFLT
row,Sequence,PBM E-score
1,AAAATCGA,-0.177
2,ATTGATCC,0.282
3,AAGGGCTA,-0.124
4,GCCCCCGA,0.0674
5,ATCCGTCC,0.18
6,AGGAGCGA,-0.0963
7,ACCAGATA,-0.0605
8,AATTCCGT,0.441
9,CCATCGGC,0.282
10,GGCCGGCC,0.372
11,ATCGCCAT,-0.0309
12,ATATGCTA,-0.0729
13,CCCGGCGA,0.326
14,GTCAACAA,-0.23
15,GCGATATA,0.00114
16,ATGTCCCC,0.042
17,CGTGGTAG,-0.0716
18,TCAGCACA,-0.175
19,CAGGACTG,-0.287
20,GGGGAGTA,0.0376
21,ACTGCCCA,-0.151
22,CGAGTCCG,0.391
23,ACATCCGT,0.162
24,TCAATTCA,-0.0799
25,AGACTAAT,-0.0793

row,Sequence,PBM E-score
1,TCTCGGAA,0.414
2,AAACTCCA,0.176
3,TAAGGACA,-0.156
4,CTCGGAGA,0.449
5,GGCTCCAA,-0.0143
6,GCAGGTCA,-0.134
7,ACACAAGA,-0.0979
8,CATCTCCA,0.0295
9,AATCCTGG,-0.0892
10,AATGCGAG,0.00781
11,TCGGACCA,0.379
12,ATCCCCCC,-0.298
13,CTTGGAGA,-0.0088
14,CGGACGCC,0.366
15,ATCTCCGC,0.47
16,GACGGCGC,0.169
17,AGCGCGTA,-0.109
18,CCTTCGGA,0.424
19,AAGTCCAT,-0.0494
20,AATGTCCA,-0.115
21,AGCGGAGA,0.394
22,ACCCAGTC,-0.0927
23,CGCTCGGA,0.408
24,GGTCTTAC,-0.0198
25,ACGGATAA,0.293

row,Sequence,PBM E-score
1,ATGGATCG,0.166
2,ACTTTGCC,0.0108
3,CGCCTCCG,0.398
4,CCAGGTCA,-0.253
5,TACTCATA,-0.285
6,ATGTCCCA,-0.0785
7,CGGAGAAC,0.445
8,AGGAATAC,-0.0793
9,GCCGGTGA,0.298
10,AAGGAGTC,-0.127
11,AATCGGGA,0.231
12,CCACGGAG,0.418
13,CCGGACCC,0.391
14,CGGTTGCC,0.109
15,AATCGGCA,0.304
16,CGTTGGAA,-0.0729
17,CGGACAAA,0.425
18,TAAGGAAA,-0.131
19,ATTCCAAC,-0.176
20,ATAGTGTA,-0.188
21,CTAGCATC,-0.167
22,AACCGGAT,0.367
23,CGTCGTAG,0.00558
24,AAACCCAA,0.0205
25,CTCAAGTC,-0.225

row,Sequence,PBM E-score
1,CCGGTCCC,0.355
2,CCTCCTGC,-0.182
3,AATCTTGA,-0.172
4,ATTTCGGG,0.235
5,CTCCTCAC,-0.185
6,AGCTGGTG,-0.109
7,ATTCCGCA,0.356
8,AAGCCGGT,0.333
9,TCCGAGGA,0.401
10,ACGCCGTC,0.276
11,AGCTCCAA,-0.207
12,AACGCCGC,0.339
13,CCACGGAC,0.272
14,ACTCCCGA,0.217
15,CGTAGAAC,-0.0134
16,ACTGCATC,-0.142
17,GTATCGCA,-0.0427
18,CTGCGGAA,0.214
19,CATTGGGA,-0.198
20,CTCCCCGA,0.268
21,TACTCCGA,0.479
22,CGGAGAAA,0.477
23,AGTTGTGG,-0.0534
24,TCTACCCA,-0.14
25,ATCGGCGA,0.327

row,Sequence,PBM E-score
1,CTAGATAG,-0.28
2,AGTGCGGA,0.394
3,AACCCCGA,0.431
4,ATGTGGGA,-0.101
5,GTACCGCA,0.164
6,ACTCCGCC,0.475
7,CCCTCGGA,0.394
8,AATGCCGA,0.392
9,AACCCTAA,-0.0663
10,GATCGGTA,0.265
11,TAGTCCAA,-0.0998
12,CGGCGCCG,0.461
13,CACCCCCG,0.145
14,CGGAGGAC,0.423
15,CTCCTATC,-0.0262
16,AGCGTCTC,0.0181
17,CACGGAGG,0.394
18,CGCTTTCC,0.143
19,CCGGCGGC,0.407
20,GAGGCTTA,-0.0425
21,ACTCTGGA,-0.117
22,CCCGGGAA,0.348
23,ATTAGGGA,-0.0669
24,CCGGAGGC,0.433
25,GATTATGA,-0.0204

row,Sequence,PBM E-score
1,GCGGATAA,0.314
2,GAGCGGAC,0.321
3,GACGGAAA,0.35
4,ATCCGAAC,0.344
5,AGTCCCCC,-0.261
6,AGCTTCCG,0.24
7,CGCTCCGA,0.432
8,AACATAGC,-0.0617
9,CCCATAGG,-0.0984
10,CTCCGTGA,0.425
11,GCCGGAGC,0.452
12,CCGCGGAA,0.414
13,GGCCCGCA,0.188
14,TACGCCGA,0.293
15,CCGCGGGA,0.393
16,CTGGAGCC,0.0766
17,ACATCAGC,-0.0321
18,GGGGCGTA,0.0266
19,ACGATGAG,-0.0386
20,CGAGGGCC,0.0992
21,ATCGCCGG,0.421
22,ACGGACTA,0.315
23,ACTGCTCT,-0.15
24,AAGCTATG,-0.249
25,ATATCCGG,0.413

row,Sequence,PBM E-score
1,GTCTCCTA,-0.166
2,CACCTCCA,0.0316
3,GCGTGAGA,-0.0361
4,ATTTAAGA,-0.154
5,ATCCAGTA,-0.111
6,ATACCGGC,0.354
7,GTTTCGGA,0.4
8,ACTCCACA,-0.0234
9,GGGCGAAC,0.0496
10,CCGGAGTC,0.451
11,CCCGGCCA,0.267
12,AGTCCTGC,-0.116
13,GGTTGATA,-0.0138
14,AAATTCCG,0.471
15,GGGAGGTA,-0.0269
16,CCGATTTC,0.303
17,CGCCATAG,-0.135
18,CTCTTTTC,-0.0672
19,ATATTCCA,0.0484
20,CAGAATGG,-0.0518
21,ATTCCGTA,0.33
22,GGCCGAAA,0.254
23,CACAAAGA,-0.197
24,GCCTAGCA,-0.245
25,AACGCCGG,0.424

row,Sequence,PBM E-score
1,AGATCGGA,0.43
2,AGTCCCGG,0.362
3,AGACACTG,-0.321
4,CTTACCTC,-0.0434
5,GACTGGAA,-0.161
6,ACGGCCCC,-0.034
7,GCCTCATA,-0.00634
8,CGACCGAA,0.148
9,ACCGGATG,0.279
10,AAGCTCCG,0.477
11,ACGCATGC,-0.0181
12,AGGAGGAA,-0.165
13,CCGCCGGC,0.41
14,CCCTAGCG,-0.352
15,GGCCCGTA,0.173
16,AACCGATA,0.0662
17,CCGGTTGA,0.303
18,ACGGACAT,0.392
19,ATTCCCCC,0.162
20,ATGTCCTG,-0.0169
21,GAACGATC,0.041
22,CGCCGGGC,0.378
23,GCTCCAGA,-0.103
24,CAAGTGCA,-0.362
25,CAATTCCC,0.19

row,Sequence,PBM E-score
1,CACCGCCC,0.218
2,AGAGGTGC,0.0557
3,CGTGCATC,-0.152
4,ATGTCCGA,0.455
5,AAGTCCGC,0.46
6,GGACCGCA,0.238
7,GAAACTCA,-0.0472
8,GACTCGGA,0.4
9,CTCCGCAG,0.418
10,ACCTCCGC,0.425
11,CAAACTCC,0.434
12,TATCCGAA,0.371
13,GGGAATAC,0.176
14,AGTTCGGG,0.281
15,CCCGGAAA,0.429
16,CACGCCGA,0.211
17,ACCGCCGC,0.235
18,GTCAAGAC,-0.133
19,CTCCTTTA,-0.132
20,CGCGACAA,0.106
21,GACCTGAC,-0.198
22,GAAACTGC,0.176
23,ACTAATGC,0.126
24,AGCTCCTA,-0.0358
25,GTGTGGTA,-0.165

row,Sequence,PBM E-score
1,CTCTGATC,-0.271
2,CACTCCCG,0.193
3,CCCACCAG,-0.212
4,CATCGGGC,0.211
5,GCTATAGA,-0.234
6,ACACCGTA,0.102
7,CCGGACCA,0.369
8,AGGAGGTC,-0.0814
9,CGGTCAGA,0.0192
10,CTTTCCGA,0.354
11,AGTCCTAT,-0.0902
12,TCTCCGCA,0.407
13,AGTCCGGG,0.44
14,CAGAGTAG,-0.16
15,CCGATTTA,0.396
16,ACGCCCCG,0.229
17,CGGCCGCA,0.249
18,AGTTCGGA,0.391
19,CCGGATAA,0.417
20,CAGGAGTA,-0.0482
21,GAGAAGAC,0.0429
22,AAATACGG,0.14
23,CCGGATCA,0.385
24,CCCCCGAA,0.184
25,AATGCCGG,0.421

row,Sequence,PBM E-score
1,GACGGATA,0.249
2,CGCGTTAA,0.0131
3,AATATCCC,0.211
4,GGCCGGTA,0.261
5,GAGTTCAC,0.0107
6,CTCTGCTA,-0.128
7,GGAGTTAC,0.399
8,GTCGGATA,0.312
9,ATTATAGC,-0.086
10,AACTCCGA,0.496
11,GCCGCGCA,0.21
12,AGCGGATA,0.287
13,CCTCCGGC,0.448
14,CAGGATTC,-0.11
15,ATTTCCTG,0.0615
16,GGTGCTAC,-0.0466
17,ATTATCCC,0.0767
18,ATGCAGAA,-0.16
19,ATAACTGG,-0.0346
20,CAGGAGTC,0.055
21,TACTTTAA,-0.122
22,CAAGTCCA,-0.118
23,CAGTATGG,-0.195
24,CCCCCCGA,0.083
25,CGAATGGA,-0.121

row,Sequence,PBM E-score
1,AAGTCCGT,0.433
2,AGGTCCGG,0.418
3,AGCGCTCC,0.0243
4,GAATGCGC,0.182
5,ATCTCCGG,0.493
6,ATCTAGTG,-0.173
7,CTACCGGA,0.348
8,AGCGGAAC,0.333
9,TCCGACGA,0.397
10,ACGTCCGC,0.299
11,CTGAGTTA,-0.248
12,CGGACTAA,0.423
13,CGCCCAAC,0.0317
14,CGCCAGAC,-0.153
15,GCAGAGCC,-0.128
16,GACGGCAC,0.0236
17,GTCCGCAC,0.308
18,CATGAAGG,-0.145
19,ATTCCCGG,0.411
20,GAGCACGC,-0.106
21,GCCGAACA,0.21
22,ATCCGCAT,0.263
23,GGGGATTA,0.175
24,CTGAACTC,-0.141
25,ACACCTAG,-0.13

row,Sequence,PBM E-score
1,GCCGGCAA,0.391
2,GAGTCCGC,0.363
3,AAGGCATT,-0.246
4,CTCTGTTC,-0.0823
5,CTCCGCCC,0.457
6,GCCGGAGA,0.459
7,CTCGCGTC,0.0578
8,GCTACAAA,-0.0551
9,CGGCGTTA,0.405
10,AGTGAGCC,-0.162
11,AGTCCGCA,0.372
12,GCTCCCGA,0.0641
13,GCCTCCGA,0.398
14,CAGTCATG,-0.129
15,GTACGGAC,0.249
16,AGCACCGC,0.121
17,GCTCTGGA,-0.1
18,AATTCCAT,0.0569
19,CGCCGAAA,0.358
20,CACCGCTG,-0.0372
21,CGGAGGAG,0.417
22,AACCTCCC,0.0351
23,CGAAAGGC,0.0796
24,AGTTGGTA,-0.238
25,TGATCTAA,-0.15

row,Sequence,PBM E-score
1,CGACCCCG,0.247
2,CAACTGCC,-0.00091
3,TGGACGAA,-0.116
4,ATCTCTGG,-0.239
5,CTACTTTC,-0.0554
6,AACCCCCG,0.26
7,CCCCGGCA,0.318
8,ACCTCCTG,-0.253
9,AGACACCT,-0.185
10,CCAGCTAG,-0.391
11,AAGCCGTG,0.00789
12,CCTCAAAG,-0.271
13,CATCCGGA,0.436
14,CATTCGGA,0.339
15,GGCGGAGA,0.444
16,CGTGCGGA,0.279
17,GGCGGAAA,0.328
18,GAGGAGCC,-0.0931
19,GTCCGTCA,0.289
